Experimental data as given in PubChem BioAssay (NCI).
About 79,000 compounds went through this panel and 15% of them were active in at least one assay; those are over-represented in the sample as a whole. Unmarked numbers belong to inactive results. Active and inactive are the calls of the source. Cut-off read from the data, not from the text of the source: active = growth inhibition above about 70%; inactive = the rest.

Tests used:
[1] = NCI Yeast Anticancer Drug Screen. Data for the rad50 strain (AID 155);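 note: 0% = growth of vehicle-only cultures of the same strain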; conditions: S. cerevisiae rad50 strain growth inhibition, active compounds read high
Procedure, shortened: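 Growth of the mutant yeast was measured after compound exposure and referenced to vehicle-treated cultures.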

[2] = NCI Yeast Anticancer Drug Screen. Data for the mec2-1 strain (AID 157); conditions: S. cerevisiae mec2-1 strain, active compounds read high
Procedure, shortened: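 Cells of the genetically defined mec2-1 yeast strain are incubated with test compound. Inhibition of growth is calculated against vehicle-treated controls.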

[3] = NCI Yeast Anticancer Drug Screen. Data for the sgs1 mgt1 strain (AID 161);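 note: 0% = growth of cultures given vehicle only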; conditions: S. cerevisiae sgs1 mgt1 strain, active compounds read high
Procedure, shortened: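 Genetically altered yeast, compound exposure, growth inhibition relative to vehicle.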

[4] = NCI Yeast Anticancer Drug Screen. Data for the cln2 rad14 strain (AID 165);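 note: 0% = growth equal to vehicle treated cultures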; conditions: S. cerevisiae cln2 rad14 strain, active compounds read high
Procedure, shortened: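 The screen exposed genetically defined yeast (cln2 rad14) to test compounds and scored growth inhibition relative to vehicle-treated controls.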

[5] = NCI Yeast Anticancer Drug Screen. Data for the bub3 strain (AID 167); conditions: S. cerevisiae bub3 mutant strain, active compounds read high
Procedure, shortened: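 Whole-cell yeast assay. The mutant strain was incubated with compounds, and growth inhibition was determined by comparison with vehicle-treated cells.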

[6] = NCI Yeast Anticancer Drug Screen. Data for the mlh1 rad18 strain (AID 175); conditions: S. cerevisiae mlh1 rad18 strain growth inhibition, active compounds read high
Procedure, shortened: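 Compound-treated yeast growth, normalised to vehicle controls. Strain bears defined DNA repair mutations.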

[7] = at 5.0 µM (retest, dose inferred, filed as 0.5)
[8] = at 50.0 µM (retest, dose inferred, filed as 5.0)

SMILES | growth inhibition [1, 7] | growth inhibition [1, 8] | growth inhibition ([1]; at 50.0 µM) | growth inhibition [2, 7] | growth inhibition [2, 8] | growth inhibition ([2]; at 50.0 µM) | growth inhibition [3, 7] | growth inhibition [3, 8] | growth inhibition ([3]; at 50.0 µM) | growth inhibition [4, 7] [%] | growth inhibition [4, 8] | growth inhibition ([4]; at 50.0 µM) | growth inhibition [5, 7] | growth inhibition [5, 8] | growth inhibition ([5]; at 50.0 µM) | growth inhibition [6, 7] | growth inhibition [6, 8] | growth inhibition ([6]; at 50.0 µM)
COC1OC(CO)C(O)C(OC(=O)c2ccc([N+](=O)[O-])cc2)C1OS(=O)(=O)c1ccc(C)cc1 (stereo not given) | 2% | 0% | 31.8% | -1% | 7% | -0.1% | -1% | 0% | 18.7% | -1 | -1% | -2.5% | 2% | -2% | -0.2% | 27% | 7% | 10.6%
O=C(CC(C(=O)O)c1c[nH]c2ccccc12)c1ccccc1 (stereo not given) | -2% | -2% | 45.4% | -3% | 7% | -18.6% | -5% | 0% | 56.8% | -5 | -63% | -16.6% | -1% | 7% | 93.8% (active) | -4% | 1% | -0.1%
O=S(=O)(OI(OI(OS(=O)(=O)C(F)(F)F)c1ccccc1)c1ccccc1)C(F)(F)F | 58% | 97% (active) | 89.2% (active) | 48% | 98% (active) | 91.5% (active) | 44% | 98% (active) | 91.7% (active) | 27 | 92% (active) | 91.1% (active) | 65% | 98% (active) | 91% (active) | 75% (active) | 97% (active) | 89.2% (active)
CCCC/C(=C\c1cc(Cl)c(O)c(Cl)c1)C(=O)O | 4% | 79% (active) | 59.5% | 2% | 79% (active) | 70.8% (active) | 2% | 82% (active) | 71.8% (active) | -5 | 76% (active) | 72.4% (active) | 1% | 79% (active) | 56% | -16% | 85% (active) | 87.5% (active)
CC(=O)CCC(Br)(CCC(Br)(CCC(C)=O)[N+](=O)[O-])[N+](=O)[O-] (stereo not given) | 0% | 13% | 95.2% (active) | 8% | 14% | 90.5% (active) | -5% | 33% | 81.8% (active) | 15 | 29% | 91.5% (active) | 11% | 28% | 79% (active) | 12% | 22% | 98.3% (active)
CC#CC#C/C=C1/C=CC(=O)O1 | 2% | 80% (active) | 27.4% | 3% | 66% | 33.5% | 1% | 62% | 42.2% | -1 | 26% | -16.8% | 3% | 59% | 13.5% | 0% | 84% (active) | 75% (active)
Cc1ccc(/C=N/Nc2ccc([N+](=O)[O-])cc2[N+](=O)[O-])cc1 | -2% | -4% | 19.4% | -1% | -2% | -8.75% | -3% | -3% | 10.6% | -4 | -9% | 20.1% | -3% | -4% | -9.15% | -4% | -4% | -3.9%
Cc1c2ccccc2c(C)n2c1nc1cc(Cl)c(Cl)cc12 | 12% | 95% (active) | 86.2% (active) | 7% | 93% (active) | 91.3% (active) | 26% | 45% | 89.3% (active) | 27 | 95% (active) | 87.1% (active) | 18% | 97% (active) | 89.9% (active) | 23% | 96% (active) | 85.6% (active)
COc1cc2c(Cc3ccc(OC)c(OC)c3)[n+](Cc3ccccc3)ccc2cc1NCc1ccccc1 | 90% (active) | 98% (active) | 89% (active) | 90% (active) | 99% (active) | 92.2% (active) | 93% (active) | 99% (active) | 86% (active) | 65 | 98% (active) | 89.6% (active) | 92% (active) | 99% (active) | 81.1% (active) | 88% (active) | 99% (active) | 92.7% (active)
NNC(=O)N/N=C(\CC1(O)C(=O)Nc2c(Cl)ccc(Cl)c21)c1ccc(F)cc1 (stereo not given) | 79% (active) | 91% (active) | 56.4% | 50% | 80% (active) | 39.5% | 72% (active) | 85% (active) | 37.4% | 64 | 74% (active) | 2.75% | 70% (active) | 80% (active) | 21.9% | 57% | 73% (active) | 50.3%
